The panel holds about 83,000 compounds, 20% with a hit somewhere; the sample as a whole holds those more often.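 The endpoint reported here, percent growth, reads 100 for growth as untreated, 0 for no net growth and -100 for all cells dead.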 Active and inactive are the calls of the source. Rule for the calls: active = growth percent below 10; inactive = the rest.
These molecules were tested on 786-0 renal (assay: NCI-60 one-dose screen, 48 h (100 = growth as untreated, 0 = no growth, -100 = all killed)). Conditions: 10 µM unless noted.
In the case of `COc1cc2c3c(c1)nc(C)n3CCC2`, the growth is reported as 98.1% (inactive).
With `Cc1sc2c(c1C)c(=O)nc1c(-c3nc4ccccc4s3)n[nH]n12` the growth was 105% (inactive).
For `COc1cc2c(cc1OCCCCCN1CCN(c3ncnc4ccccc34)CC1)N=CC1CCCN1C2=O` (centres undefined), the growth was -9.08% (active).
For `COc1cc2c(cc1OCCCCN1CCN(CC(=O)Nc3ccc(Cl)cc3C(=O)c3ccccc3Cl)CC1)N=CC1CCCN1C2=O` (centres undefined), the growth was -94.2% (active).
`CCOC(=O)C1=C(C)NC(=O)NC1c1cc(=O)oc2ccc(C)cc12` (centres undefined) was tested, and the growth was 102% (inactive).
`COc1ccc2nc3cc(Cl)ccc3c(Nc3ccc(N(C)C)cc3)c2c1` was tested, and the growth was 96.9% (inactive).
For `C[C@@H](C[C@H](CCO)c1cc(C(F)(F)F)cc(C(F)(F)F)c1)c1ccc2ccccc2c1`, the growth was 87.5% (inactive).
For `COc1ccc2c(CCCc3ccc(Cl)cc3Cl)c3[n+](cc2c1OC)CCc1cc2c(cc1-3)OCO2`, the growth was 16.5% (inactive).
`COc1cc2c(cc1OCCCCCCN1CCN(c3ncnc4ccccc34)CC1)N=CC1CCCN1C2=O` (centres undefined) was tested, and the growth was -10.3% (active).
For `c1cc[n+](Cc2c3ccccc3cc3c2ccc2ccccc23)cc1`, the growth was 38% (inactive).
With `CC(C)[C@@H]1CC[C@]2(CO2)[C@@H]2C(=O)OCC(C(=O)O)=C[C@H]21` the growth was 11.6% (inactive).
In the case of `N#Cc1c(NC(=O)c2cccs2)[n+]([O-])c2ccc(F)cc2[n+]1[O-]`, the growth is reported as 103% (inactive).
For `CC(CCCC(=O)O)c1ccoc1` (centres undefined), the growth was 98.8% (inactive).
For `CCCCCCCC(=O)SCC/C=C/[C@@H]1CC(=O)NCc2nc(co2)C2=N[C@@](C)(CS2)C(=O)N[C@@H](C(C)C)C(=O)O1`, the growth was 10.2% (inactive).
With `Nc1c(C(=O)c2ccccc2)sc2nc(-c3cccs3)ccc12` the growth was 51.7% (inactive).
For `COc1ccc2c(CCCCC(c3ccccc3)c3ccccc3)c3[n+](cc2c1OC)CCc1cc2c(cc1-3)OCO2`, the growth was -75.8% (active).
In the case of `CC(C)(C)C(=O)OCOP(=O)(OCOC(=O)C(C)(C)C)C1CCCN(OC(=O)c2ccccc2)C1=O` (centres undefined), the growth is reported as 17.8% (inactive).
For `O=C(Cc1ccccc1)Nc1nnc(NC2CCN(c3nnc(NC(=O)Cc4ccccc4)s3)CC2)s1`, the growth was 89% (inactive).
In the case of `CCCCCCC1(/C=N/NC(N)=O)NC(=O)NC1=O` (centres undefined), the growth is reported as 98.2% (inactive).
For `CC(N)C(Cc1ccc(Cl)cc1)c1ccc(Cl)cc1` (centres undefined), the growth was 57.1% (inactive).
`CC(C)[C@@H](C)/C=C/[C@@H](C)[C@H]1CCC2=C3C=CC4=CC(=O)CC[C@]4(C)[C@H]3CC[C@@]21C` was tested, and the growth was 101% (inactive).
With `CCOC(=O)C1=C(C)N=C2Sc3cc(OC(F)(F)F)ccc3N2[C@H]1c1ccccn1` the growth was 59.1% (inactive).
In the case of `COC(=O)[C@]12CC[C@@H](C)[C@H](C)[C@@H]1C1=CC[C@@H]3[C@@]4(C)C(c5cnco5)=C[C@@](C)(CO)C4=CC[C@@]3(C)[C@]1(C)CC2`, the growth is reported as 70.5% (inactive).
With `C=C1C(=O)O[C@H]2[C@H]1CC/C(Cn1cc(-c3cc(C)c(C)cc3C)nn1)=C\CC[C@@]1(C)O[C@@H]21` the growth was -77.5% (active).
In the case of `C=C1C(=O)O[C@H]2[C@H]1CC/C(CNC(=O)c1cc3cc(OC)ccc3[nH]1)=C\CC[C@@]1(C)O[C@@H]21`, the growth is reported as -67.2% (active).
`C=CCC(=O)N[C@H](/C=C/C(=O)O)Cc1ccc(-c2cc(Cl)cc(Cl)c2)cc1` was tested, and the growth was 98.4% (inactive).
In the case of `NN1C(=O)CSC1=S`, the growth is reported as 99.2% (inactive).
In the case of `CC(=O)C(C(C)=O)C(c1ccccc1)C(C(C)=O)C(C)=O`, the growth is reported as 97.2% (inactive).
For `COc1cc(NCCN(CC(C)C)CC(C)C)c2ncc(C)cc2c1`, the growth was 91.3% (inactive).
For `COc1ccc2c(CCC(c3ccccc3)c3ccccc3)c3[n+](cc2c1OC)CCc1cc2c(cc1-3)OCO2`, the growth was 14.8% (inactive).
With `O=C1CC(c2ccc3c(c2)OCO3)c2ncn(-c3ccc(Cl)cc3)c2N1` (centres undefined) the growth was 38.4% (inactive).
With `Clc1nc(Cl)c2ncn(CC#CCn3cnc4c(Cl)nc(Cl)nc43)c2n1` the growth was 7.75% (active).
With `COc1ccc(C2CC(=O)c3c(O)c(OC)c(OC)c(OC)c3O2)c(O)c1` (centres undefined) the growth was 47.2% (inactive).
`C[N+](C)(CCOC(c1ccccc1)c1ccccc1)CC(=O)OCc1ccccc1` was tested, and the growth was 105% (inactive).
`Nc1c2c(c(O)c3c1=C(CO)C=N3)=NCCS2` was tested, and the growth was -82.6% (active).
In the case of `Cc1cccc(NC(=O)[C@@H]2c3ccccc3C(=O)N(c3ccc(Cl)cc3)[C@H]2c2ccc(Cl)cc2)n1`, the growth is reported as 61.2% (inactive).
In the case of `CC(N)C(Cc1ccccc1)c1ccc(Cl)cc1` (centres undefined), the growth is reported as 81% (inactive).
With `C=CCCCC(=O)CCC(=O)OCC1O[C@@H](O[C@@H]2C(O)[C@@H](OC(C)=O)C(C)O[C@H]2O[C@H](CC=C)CCCCC)C(O)[C@@H](OC(=O)/C(C)=C/C)[C@@H]1OC(=O)/C=C/c1ccccc1` (some centres undefined) the growth was 18.9% (inactive).
`COc1ccc2c(c1OC)C(=O)O[C@@H]2[C@H]1c2c(c(C#CC#Cc3ccc(F)c(F)c3)c3c(c2OC)OCO3)CCN1C` was tested, and the growth was 93% (inactive).
